Test results from PubChem BioAssay (NCATS).
Inconclusive results are not listed. Active and inactive are the calls of the source. The call rests on the fitted dose curve; in most records, active means well fitted curve in the direction sought with a large enough effect; inconclusive means small, poorly fitted or top-dose-only effect, or another doubt; inactive means no such curve, though single readings can be large; an effect the other way counts as inactive or inconclusive.

How the values were obtained:
[1] = Quantitative High-Throughput drug screen in 47 multiple myeloma cell lines against the NCATS MIPE library collection: KMM1_JCRB cell viability assay (AID 1918960); further: nearly all actives have a fitted effect of over 30% in size; further: potency means the concentration at half of the fitted maximal effect;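 on viability (% of DMSO): 100% = DMSO-treated cells and 0% = medium-only wells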
Summary of the method: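 ATP readout (CellTiter-Glo), 48 h drug incubation, 37 °C/5% CO2, 500 cells per well; normalisation to DMSO (100%) and media-only (0%) controls.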

[2] = Quantitative High-Throughput drug screen in 47 multiple myeloma cell lines against the NCATS MIPE library collection: Karpas417_ECACC cell viability assay (AID 1918961); conditions: Karpas417 myeloma viability, CellTiter-Glo ATP luminescence, 48 h; viability (% of DMSO): at 45.8 µM (top of the series); further: potency means the concentration at half of the fitted maximal effect
Summary of the method: (§1)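 Steps: seed 500 cells per well; pin-transfer MIPE 4.0 library; incubate 48 h at 37C, 5% CO2, humidified; add CellTiter-Glo, 5 min room temperature; read luminescence.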

[3] = Quantitative High-Throughput drug screen in 47 multiple myeloma cell lines against the NCATS MIPE library collection: KHM11_PLB cell viability assay (AID 1918962); further: nearly all actives have a fitted effect of over 35% in size; further: potency means the concentration at half of the fitted maximal effect
Summary of the method: (§2)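 Luminescent ATP measurement with CellTiter-Glo gives viability, scaled between DMSO-only wells (100%) and media-only wells (0%). Cells, 500 per well, faced library compounds for 48 hours at 37C.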

[4] = Quantitative High-Throughput drug screen in 47 multiple myeloma cell lines against the NCATS MIPE library collection: JIM3_ECACC cell viability assay (AID 1918963; further: nearly all actives have a fitted effect of over 35% in size; further: potency means the concentration at half of the fitted maximal effect)
Summary of the method: as §2

[5] = Quantitative High-Throughput drug screen in 47 multiple myeloma cell lines against the NCATS MIPE library collection: JIM1_ECACC cell viability assay (AID 1918964; further: potency means the concentration at half of the fitted maximal effect)
Summary of the method: (§3)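 Primary qHTS used for cherry-picking: cells at 500/well, library compounds for 48 h (37C, 5% CO2), luminescent ATP assay.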

[6] = Quantitative High-Throughput drug screen in 47 multiple myeloma cell lines against the NCATS MIPE library collection: INA6_PLB cell viability assay (AID 1918965; further: nearly all actives have a fitted effect of over 55% in size; further: potency means the concentration at half of the fitted maximal effect)
Summary of the method: as §1

[7] = Quantitative High-Throughput drug screen in 47 multiple myeloma cell lines against the NCATS MIPE library collection: JJN3_DSMZ cell viability assay (AID 1918966; further: nearly all actives have a fitted effect of over 50% in size; further: potency means the concentration at half of the fitted maximal effect)
Summary of the method: as §3

[8] = Quantitative High-Throughput drug screen in 47 multiple myeloma cell lines against the NCATS MIPE library collection: Karpas25_ECACC cell viability assay (AID 1918968; further: nearly all actives have a fitted effect of over 35% in size; further: potency means the concentration at half of the fitted maximal effect)
Summary of the method: as §3

[9] = Quantitative High-Throughput drug screen in 47 multiple myeloma cell lines against the NCATS MIPE library collection: KMS27_JCRB cell viability assay (AID 1918970); conditions: KMS27 myeloma cells, CellTiter-Glo ATP viability, 48 h; viability (% of DMSO): at 45.8 µM (top of the series); further: nearly all actives have a fitted effect of over 30% in size; further: potency means the concentration at half of the fitted maximal effect
Summary of the method: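 Each line is seeded at 500 cells per well and treated with library compounds for 48 hours under 37 °C, 5% CO2. CellTiter-Glo is then added for 5 min at room temperature before median relative luminescence is recorded.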

[10] = Quantitative High-Throughput drug screen in 47 multiple myeloma cell lines against the NCATS MIPE library collection: KMS12PE_JCRB cell viability assay (AID 1918972); further: nearly all actives have a fitted effect of over 30% in size; further: potency means the concentration at half of the fitted maximal effect
Summary of the method: as §1

[11] = Quantitative High-Throughput drug screen in 47 multiple myeloma cell lines against the NCATS MIPE library collection: KMS21BM_JCRB cell viability assay (AID 1918974); conditions: ATP luminescence, 48 h; viability: at 45.8 µM (top of the series); further: potency means the concentration at half of the fitted maximal effect
Summary of the method: as §3

[12] = Quantitative High-Throughput drug screen in 47 multiple myeloma cell lines against the NCATS MIPE library collection: NCIH929_DSMZ cell viability assay (AID 1918978); further: nearly all actives have a fitted effect of over 35% in size; further: potency means the concentration at half of the fitted maximal effect
Summary of the method: (§4)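 Inhibition of viability over 48 h was scored by ATP content (CellTiter-Glo) in 500-cell wells. Zero and full viability were defined by media-only and DMSO-only wells.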

[13] = Quantitative High-Throughput drug screen in 47 multiple myeloma cell lines against the NCATS MIPE library collection: MM1S_ATCC cell viability assay (AID 1918980); further: nearly all actives have a fitted effect of over 45% in size; further: potency means the concentration at half of the fitted maximal effect
Summary of the method: as §4

[14] = Quantitative High-Throughput drug screen in 47 multiple myeloma cell lines against the NCATS MIPE library collection: MMM1_PLB cell viability assay (AID 1918976)
Summary of the method: as §4

[15] = Quantitative High-Throughput drug screen in 47 multiple myeloma cell lines against the NCATS MIPE library collection: OCIMY1_PLB cell viability assay (AID 1918979); further: nearly all actives have a fitted effect of over 35% in size; further: potency means the concentration at half of the fitted maximal effect
Summary of the method: as §4

[16] = Quantitative High-Throughput drug screen in 47 multiple myeloma cell lines against the NCATS MIPE library collection: H1112_PLB cell viability assay (AID 1918967; further: nearly all actives have a fitted effect of over 30% in size; further: potency means the concentration at half of the fitted maximal effect)
Summary of the method: as §3

[17] = Quantitative High-Throughput drug screen in 47 multiple myeloma cell lines against the NCATS MIPE library collection: KMS26_JCRB cell viability assay (AID 1918975); further: nearly all actives have a fitted effect of over 45% in size; further: potency means the concentration at half of the fitted maximal effect
Summary of the method: (§5)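 Approved and investigational drugs from MIPE 4.0 were added by pin tool to 500 cells per well. After 48 hours at 37C, ATP-based CellTiter-Glo luminescence indicated remaining viability.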

[18] = Quantitative High-Throughput drug screen in 47 multiple myeloma cell lines against the NCATS MIPE library collection: MOLP8_DSMZ cell viability assay (AID 1918977); further: nearly all actives have a fitted effect of over 45% in size; further: potency means the concentration at half of the fitted maximal effect
Summary of the method: as §4

[19] = Quantitative High-Throughput drug screen in 47 multiple myeloma cell lines against the NCATS MIPE library collection: KMS12BM_JCRB cell viability assay (AID 1918971); further: nearly all actives have a fitted effect of over 35% in size; further: potency means the concentration at half of the fitted maximal effect
Summary of the method: as §5

[20] = Quantitative High-Throughput drug screen in 47 multiple myeloma cell lines against the NCATS MIPE library collection: KMS20_JCRB cell viability assay (AID 1918973); further: nearly all actives have a fitted effect of over 45% in size
Summary of the method: as §3

CC(C)Oc1cc(Nc2nc(N[C@@H](C)c3ccc(F)cn3)ncc2Cl)[nH]n1
Potency [1]: 16.6 µM (active)
Potency [2]: 2.64 µM (active)
Potency [3]: 10.5 µM (active)
Potency [4]: 8.33 µM (active)
Potency [5]: 20.9 µM (active)
Potency [6]: 7.43 µM (active)
Potency [7]: 20.9 µM (active)
Potency [8]: 10.5 µM (active)
Potency [9]: 20.9 µM (active)
Potency [10]: 23.5 µM (active)
Potency [11]: 5.26 µM (active)
Potency [12]: 5.26 µM (active)
Potency [13]: 23.5 µM (active)

CN(C)CCOc1ccc(C(=C(CCCl)c2ccccc2)c2ccccc2)cc1
Potency [1]: inactive
Potency [2]: inactive
Potency [3]: inactive
Potency [5]: inactive
Potency [6]: 4.18 µM (active)
Potency [7]: 23.5 µM (active)
Potency [8]: inactive
Potency [10]: inactive
Potency [14]: 23.5 µM (active)
Potency [12]: inactive
Potency [15]: inactive
Potency [13]: 1.18 µM (active)

Cc1cn([C@@H]2C[C@@H](O)[C@H](CO)O2)c(=O)[nH]c1=O
Potency [1]: inactive
Potency [2]: inactive
Potency [3]: inactive
Potency [4]: inactive
Potency [5]: inactive
Potency [6]: 0.0166 µM (active)
Potency [7]: inactive
Potency [16]: inactive
Potency [8]: inactive
Potency [9]: inactive
Potency [10]: inactive
Potency [17]: inactive
Potency [18]: inactive
Potency [12]: inactive
Potency [15]: inactive
Potency [13]: inactive

Cc1cccc(Nc2nc(N[C@@H]3CCCC[C@H]3N)ncc2C(N)=O)c1
Potency [1]: 16.6 µM (active)
Potency [2]: 3.72 µM (active)
Potency [3]: 4.18 µM (active)
Potency [4]: 16.6 µM (active)
Potency [5]: 5.9 µM (active)
Potency [6]: 1.48 µM (active)
Potency [7]: 16.6 µM (active)
Potency [8]: 10.5 µM (active)
Potency [9]: 23.5 µM (active)
Potency [19]: 14.8 µM (active)
Potency [10]: 16.6 µM (active)
Potency [17]: 20.9 µM (active)
Potency [14]: 20.9 µM (active)
Potency [12]: 6.62 µM (active)

CC(NCCc1ccc(O)cc1)C(O)c1ccc(O)cc1 (stereo not given)
Potency [1]: 0.132 µM (active)
Potency [2]: inactive
Potency [3]: inactive
Potency [4]: inactive
Potency [5]: inactive
Potency [6]: inactive
Potency [7]: inactive
Potency [16]: inactive
Potency [9]: inactive
Potency [19]: inactive
Potency [10]: inactive
Potency [14]: 14.8 µM (active)
Potency [18]: inactive
Potency [12]: inactive
Potency [13]: 5.9 µM (active)

COc1cc2nc(-c3cc(F)ccc3O)nc(N[C@@H]3CNC[C@@H]3C(C)(C)O)c2cc1OC
Potency [1]: 4.18 µM (active)
Potency [2]: 0.118 µM (active)
Potency [3]: 0.0743 µM (active)
Potency [4]: 7.43 µM (active)
Potency [5]: 1.87 µM (active)
Potency [6]: 0.001 µM (active)
Potency [7]: 11.8 µM (active)
Potency [16]: 14.8 µM (active)
Potency [8]: 4.18 µM (active)
Potency [9]: 5.9 µM (active)
Potency [19]: 20.9 µM (active)
Potency [10]: 8.33 µM (active)
Potency [11]: 0.935 µM (active)
Potency [17]: 18.7 µM (active)
Potency [12]: 7.43 µM (active)
Potency [15]: 18.7 µM (active)
Potency [13]: 18.7 µM (active)

CCN(CCO)CCCOc1ccc2c(Nc3cc(CC(=O)Nc4cccc(F)c4)[nH]n3)ncnc2c1
Potency [1]: inactive
Potency [2]: 0.469 µM (active)
Potency [3]: inactive
Potency [4]: inactive
Potency [6]: 0.0743 µM (active)
Potency [16]: inactive
Potency [8]: inactive
Potency [9]: 0.0083 µM (active)
Potency [19]: 0.209 µM (active)
Potency [20]: inactive
Potency [12]: inactive
Potency [15]: inactive
Potency [13]: inactive

NC(=O)c1nnn(Cc2cc(Cl)c(C(=O)c3ccc(Cl)cc3)c(Cl)c2)c1N
Potency [1]: 5.9 µM (active)
Potency [2]: inactive
Potency [3]: inactive
Potency [4]: 26.4 µM (active)
Potency [6]: 14.8 µM (active)
Potency [7]: 20.9 µM (active)
Potency [14]: 20.9 µM (active)
Potency [15]: inactive
Potency [13]: 18.7 µM (active)

Cc1ccc(C(=O)N(CCCN)[C@@H](c2nc3cc(Cl)ccc3c(=O)n2Cc2ccccc2)C(C)C)cc1
Potency [1]: 0.001 µM (active)
Potency [2]: inactive
Potency [3]: 10.5 µM (active)
Potency [4]: inactive
Potency [5]: inactive
Potency [7]: 18.7 µM (active)
viability (% of DMSO) [9]: 70.3% (active)
Potency [17]: 23.5 µM (active)
Potency [14]: 26.4 µM (active)
Potency [12]: 8.33 µM (active)

CC(C)CNc1ccnc(NCc2csc(-c3ccccc3)n2)n1
Potency [1]: 7.43 µM (active)
Potency [2]: 16.6 µM (active)
Potency [3]: 9.35 µM (active)
Potency [4]: 5.26 µM (active)
Potency [5]: 11.8 µM (active)
Potency [6]: 2.64 µM (active)
Potency [16]: 6.62 µM (active)
Potency [8]: 0.935 µM (active)
Potency [9]: 13.2 µM (active)
Potency [19]: 16.6 µM (active)
Potency [10]: 4.69 µM (active)
Potency [17]: 16.6 µM (active)
Potency [14]: 5.9 µM (active)
Potency [18]: 20.9 µM (active)
Potency [12]: 20.9 µM (active)
Potency [13]: 20.9 µM (active)

CC(C)(C)c1nc(-c2cccc(NS(=O)(=O)c3c(F)cccc3F)c2F)c(-c2ccnc(N)n2)s1
Potency [1]: 3.32 µM (active)
Potency [2]: 5.9 µM (active)
Potency [3]: 5.9 µM (active)
Potency [6]: 0.264 µM (active)
Potency [7]: 3.32 µM (active)
Potency [16]: 8.33 µM (active)
Potency [8]: 5.26 µM (active)
Potency [9]: 16.6 µM (active)
Potency [10]: 1.87 µM (active)
Potency [11]: 2.35 µM (active)
Potency [17]: inactive
Potency [18]: 5.9 µM (active)
Potency [12]: 7.43 µM (active)
Potency [15]: inactive
Potency [13]: 16.6 µM (active)
